Test results reported in PubChem BioAssay (EPA / NIEHS).
Values joined by “and” are separate entries in the source; they are usually repeats but may differ in a detail not shown here. Equal values may be shown once. More than one record can exist for a structure, and the calls need not agree. Active and inactive are the calls of the source. How the source made its calls: active means hit-call score of the fitted dose curve at least 0.9, where 1 is the maximum; inactive means score below 0.9.

Experiments:
[1] = read-out: Interferon-inducible T-cell alpha chemoattractant (ITAC), CXCL11 (gene 6373); assay: BSK_BE3C_ITAC: BioMAP Diversity Plus: BE3C Assay for Interferon-inducible T-cell alpha chemoattractant (ITAC) Biomarker Activity (AID 2284279); conditions: primary human bronchial epithelial cells
In short: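 ELISA for I-TAC in primary human bronchial epithelial cultures 24 h post-treatment, fitted relative to DMSO baseline in positive direction. Cytotoxicity checked in parallel cultures by sulforhodamine B protein staining.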

[2] = read-out: Interleukin-8 (IL8), CXCL8 (gene 3576); assay: BSK_BE3C_IL8: BioMAP Diversity Plus: BE3C Assay for Interleukin-8 (IL8) Biomarker Activity (AID 2284280); conditions: primary human bronchial epithelial cells
In short: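 ELISA read-out of IL-8 in human lung bronchial epithelial primary cell cultures, 24 h post-dosing; endpoint analysed as signal increase relative to DMSO baseline.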

[3] = read-out: Epidermal growth factor receptor (EGFR), EGFR (gene 1956); assay: BSK_BE3C_EGFR: BioMAP Diversity Plus: BE3C Assay for Epidermal growth factor receptor (EGFR) Biomarker Activity (AID 2284281); conditions: primary human bronchial epithelial cells
In short: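 Primary human lung bronchial epithelial cells; compound, 24 h; EGFR measured by ELISA; positive-direction fit vs DMSO baseline.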

KRT18 (gene 3875) = assay: BSK_BE3C_Keratin818: BioMAP Diversity Plus: BE3C Assay for Keratin 818 Biomarker Activity (AID 2284282); conditions: primary human bronchial epithelial cells
In short: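 Chemicals are added to human lung bronchial epithelial primary cells (BE3C system) and incubated 24 h. Keratin 8/18 is then measured by ELISA, with parallel SRB total-protein staining gauging overt cytotoxicity.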

[4] = read-out: Matrix Metallopeptidase 9 (MMP9), MMP9 (gene 4318); assay: BSK_BE3C_MMP9: BioMAP Diversity Plus: BE3C Assay for Matrix Metallopeptidase 9 (MMP9) Biomarker Activity (AID 2284283); conditions: primary human bronchial epithelial cells
In short: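 MMP9 is measured by ELISA after a 24 h compound exposure of primary human bronchial epithelial cultures. Parallel SRB staining gives overt cytotoxicity. Values fitted in the positive direction against DMSO.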

[5] = read-out: Plasminogen activator inhibitor-1 (PAI1), SERPINE1 (gene 5054); assay: BSK_CASM3C_PAI1: BioMAP Diversity Plus: CASM3C Assay for Plasminogen activator inhibitor-1 (PAI1) Biomarker Activity (AID 2284284); conditions: primary human coronary artery smooth muscle cells;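 further: PAI-1 protein level measured by ELISA 24 h after dosing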
[6] = read-out: Monocyte Chemoattractant Protein-1 (MCP1), CCL2 (gene 6347); assay: BSK_hDFCGF_MCP1: BioMAP Diversity Plus: hDFCGF Assay for Monocyte Chemoattractant Protein-1 (MCP1) Biomarker Activity (AID 2284285); conditions: primary human foreskin fibroblasts
In short: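 Human foreskin fibroblasts (hDFCGF system) were exposed to compound and secreted MCP-1 was measured by ELISA after 24 hours. Activity was fitted relative to DMSO. Cytotoxicity was checked by SRB total-protein staining in parallel cultures.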

[7] = read-out: Vascular cell adhesion molecule 1 (VCAM1), VCAM1 (gene 7412); assay: BSK_IMphg_VCAM1: BioMAP Diversity Plus: IMphg Assay for Vascular cell adhesion molecule 1 (VCAM1) Biomarker Activity (AID 2284286); conditions: primary human endothelial cells with macrophages
In short: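 Human venular endothelial cells co-cultured with macrophages; VCAM-1 quantified by ELISA 24 h after dosing, fitted in the positive direction against DMSO. Cytotoxicity was checked in parallel cultures by SRB total-protein staining (0.1% SRB after 10% TCA fixation, 560 nm).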

[8] = read-out: Intercellular Adhesion Molecule 1 (ICAM1), ICAM1 (gene 3383); assay: BSK_hDFCGF_ICAM1: BioMAP Diversity Plus: hDFCGF Assay for Intercellular Adhesion Molecule 1 (ICAM1) Biomarker Activity (AID 2284287); conditions: primary human foreskin fibroblasts
In short: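 Primary human foreskin fibroblasts (hDFCGF system) dosed with chemical; ICAM-1 quantified by ELISA at 24 h relative to DMSO. Parallel SRB total-protein staining to assess overt cytotoxicity.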

CD40, CD40 (gene 958) = assay: BSK_IMphg_CD40: BioMAP Diversity Plus: IMphg Assay for CD40 Biomarker Activity (AID 2284288); conditions: primary human endothelial cells with macrophages
In short: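 Venular endothelial cells co-cultured with macrophages (human primary), CD40 measured by ELISA 24 h after dosing. Positive-direction fit vs DMSO baseline; cytotoxicity tracked by SRB total-protein staining in parallel cultures.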

Row | SMILES | outcome [1] | outcome [2] | outcome [3] | outcome (KRT18 (gene 3875)) | outcome [4] | outcome [5] | AC50 [6] | outcome [6] | outcome [7] | AC50 [8] | outcome [8] | outcome (CD40, CD40 (gene 958)) | AC50 [4] | AC50 [1] | AC50 [2] | AC50 [3] | AC50 (KRT18 (gene 3875)) | AC50 (CD40, CD40 (gene 958))
1 | C[Si](Cl)(Cl)CCC(F)(F)C(F)(F)C(F)(F)C(F)(F)C(F)(F)C(F)(F)F | inactive | inactive | inactive | inactive | inactive | inactive | 0.441 µM (active) | inactive | inactive | 2.46 µM (active) | inactive | inactive |  |  |  |  |  | 
2 | O=S(=O)(OCC(F)(F)F)C(F)(F)C(F)(F)C(F)(F)C(F)(F)F | inactive | inactive | inactive | inactive | inactive | inactive |  | inactive | inactive |  | inactive | inactive | 6.24 µM (active) |  |  |  |  | 
3 | O=S(=O)(Cl)C(F)(F)C(F)(F)C(F)(F)C(F)(F)C(F)(F)C(F)(F)C(F)(F)C(F)(F)F |  |  |  | inactive |  | inactive |  | inactive | inactive |  | inactive | inactive | 55.1 µM (active) and 55.2 µM (active) | 53.8 µM (active) and 55.1 µM (active) | 41.3 µM (active) and 21.5 µM (active) | 22.7 µM (active) and 30 µM (active) | 46.7 µM (active) | 
4 | FC(F)(F)C(F)(F)C(F)(F)C(F)(F)C(F)(F)C(F)(F)CC[Si](Cl)(Cl)Cl | inactive | inactive | inactive | inactive | inactive | inactive | 0.0393 µM (active) | inactive | inactive |  | inactive | inactive |  |  |  |  |  | 
5 | O=C(O)CCC(F)(F)C(F)(F)C(F)(F)C(F)(F)C(F)(F)C(F)(F)C(F)(F)F |  | inactive | inactive | inactive | inactive | inactive |  | inactive | inactive |  | inactive | inactive |  | 3.43 µM (active) and 2.52 µM (active) |  |  |  | 
6 | NCC(F)(F)C(F)(F)C(F)(F)C(F)(F)C(F)(F)C(F)(F)C(F)(F)C(F)(F)F | inactive | inactive | inactive | inactive | inactive | inactive |  | inactive | inactive |  | inactive | inactive |  |  |  |  |  | 
7 | FC(F)(F)C(F)(F)C(F)(F)C(F)(F)C(F)(F)C(F)(F)C(F)(F)CCI | inactive | inactive | inactive | inactive | inactive | inactive |  | inactive | inactive |  | inactive | inactive |  |  | 662 nM (active) |  |  | 
8 | C=C(C)C(=O)OCC(F)(F)C(F)(F)C(F)(F)C(F)F | inactive | inactive | inactive | inactive | inactive | inactive |  | inactive | inactive |  | inactive | inactive |  |  |  |  |  | 
9 | C=CC(=O)OCC(F)(F)C(F)(F)C(F)(F)C(F)(F)C(F)(F)C(F)(F)C(F)(F)C(F)F | inactive | inactive | inactive | inactive | inactive | inactive | 6.81 µM (active) | inactive | inactive | 20.3 µM (active) | inactive | inactive |  |  |  |  |  | 
10 | O=C(O)C(F)(F)C(F)(F)C(F)(F)OC(F)(F)F | inactive | inactive | inactive | inactive | inactive | inactive |  | inactive | inactive |  | inactive | inactive |  |  |  |  |  | 
11 | O=S(=O)(O)CCC(F)(F)C(F)(F)C(F)(F)C(F)(F)C(F)(F)C(F)(F)C(F)(F)C(F)(F)F | inactive | inactive | inactive | inactive | inactive | inactive |  | inactive | inactive | 22.4 µM (active) | inactive | inactive |  |  | 20400 nM (active) |  |  | 20.9 µM (active)
